Source: PubChem BioAssay (several laboratories)
PfM18AAP inh – PfM18AAP inhibitors, malaria aminopeptidase, primary screen, biochemical, QFRET, recombinant enzyme. M18 aspartyl aminopeptidase (Plasmodium falciparum 3D7). H-Glu-NHMec fluorogenic cleavage. inhibition, % at 7.35 µM. 1.2% of 290,000 active. AID 1822, 2009;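 active = inhibition above the campaign mean inhibition over all tested compounds plus 3 SD, cut at about 28% in these data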;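 note: 0% = plate median of test compound wells and 100% = 2 mM ZnCl2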
IDE act – human IDE activators in live cells, primary screen, fluorescence polarization, HEK cells, FAbeta-B substrate; Insulin-degrading enzyme (Homo sapiens), P14735; FAbeta-B cleavage; 0% vehicle, 100% cell-free pure enzyme wells; activation, % at 5.96 µM; 0.073% of 340,000 active; AID 493087, 2011;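 active = activation above the mean of all tested compounds plus 3 SD, set per screening campaign, cut at about 17% in these data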
PolyA inh – polyadenylation inhibitors in yeast reporter cells, primary screen, luminescence, S. cerevisiae; 0.02% of 300,000 active; activity score, % at 12 µM; S. cerevisiae SKY197-pL101 polyadenylation reporter, beta-gal luminescence; efflux-impaired pdr1/pdr3 knockout yeast; score 100 = 6 SD above DMSO;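 active = lowest replicate activity score at least 50, where 100 means six control SD above control mean; inconclusive = lowest score under 50 but half or more replicates reach 50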;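 note: yeast exposed to compound for 9 h at 30 °C; higher score means more reporter readthrough which indicates perturbed polyadenylation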
ALR inh – inhibitors of human ALR sulfhydryl oxidase, primary screen, biochemical, H2O2 detection, HRP-luminol luminescence, single point; FAD-linked sulfhydryl oxidase ALR (Homo sapiens), P55789; purified ALR, DTT oxidation; inhibition, % (test concentration not listed); 3.8% of 290,000 active; AID 485317, 2010;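 active = mean replicate inhibition above about 79%, with every replicate also reaching it, limit read from the data; inconclusive = only one of the two criteria met; inactive = mean below limit and not every replicate reaching it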
Target sequence (P55789 whole entry, looked up): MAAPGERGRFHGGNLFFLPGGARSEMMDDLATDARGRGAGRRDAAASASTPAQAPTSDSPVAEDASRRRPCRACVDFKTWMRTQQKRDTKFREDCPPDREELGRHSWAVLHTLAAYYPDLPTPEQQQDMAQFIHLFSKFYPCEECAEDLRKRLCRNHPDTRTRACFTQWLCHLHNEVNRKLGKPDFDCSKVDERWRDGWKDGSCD
IDE cell inh – human IDE inhibitors in live cells, primary screen, fluorescence polarization, HEK cells, FAbetaB substrate. 0.41% of 320,000 active. FAbetaB cleavage. inhibition, % at 5.59 µM;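 active = percent inhibition above the average of all tested compounds plus 3 SD, set per screening campaign, cut at about 16% in these data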;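 note: IDE supplied by intact live HEK cells; FP after avidin binding of uncleaved biotin substrate so inhibition keeps polarization high; 0% = DMSO wells and 100% = 60 µM reference IDE inhibitor Ii1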
CaV13 ICDI inh – Primary screen for inhibitors of IQ motif and Ca2+-dependent inactivation inhibitor domain binding in CACNA1D, Förster resonance energy transfer in living cells, …; HEK cells, CFP/YFP FRET ICDI-IQ, plate reader, 10 min; percent FRET-ratio fall versus neutral wells; inhibition, % at 12.3 µM; 0.098% of 340,000 active; AID 743397;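 active = mean replicate inhibition of at least 30% and at least 1% of replicates passing that level; inconclusive = only one of the two criteria is met; inactive = neither criterion is met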;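 note: 0% = median of the neutral control wells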
Starred values were filed as active, the others as inactive; ? = inconclusive; nt = no result given. An excerpt weighted towards active compounds, which were near 4.1% of everything screened.

SMILES	PfM18AAP inh	IDE act	PolyA inh	ALR inh	IDE cell inh	CaV13 ICDI inh
Cc1nc2cc3ccccc3cc2s1	nt	-0.6	nt	nt	nt	-4.8
CCn1c(-c2cc(Cl)ccc2OC)n[nH]c1=S	14.5	-0.6	13.3	92.2*	0.9	-2.4
Cc1cccc(N2C(=O)CSC2c2cccnc2)c1 (centres undefined)	1.6	6.3	11.4	99.0*	-0.6	-4.4
COc1cc(-c2nc3ccccn3c2/N=C/c2cccc(F)c2)ccc1O	5.9	-1.1	6.6	77.6*	6.3	-18.0
COc1ccc(C(=O)NCCOc2ccccc2)cc1S(=O)(=O)N1CCOCC1	nt	2.7	nt	1.0	-1.2	-3.5
COc1ccc(NC2=C(C(C)=O)C(c3ccc(N(C)C)cc3)C(C(C)=O)C(C)(O)C2)cc1 (centres undefined)	11.4	-0.9	-3.4	91.2*	2.1	-3.0
COC(=O)C1C2CCC(C2)C1C(=O)OCC(=O)c1ccc(C)cc1 (centres undefined)	5.9	-4.3	2.7	-17.5	0.6	-6.2
Cc1cc(-c2cc(C(=O)Nc3ccccc3)on2)nc(NC2CCCC2)n1	nt	nt	-12.4	-5.2	-3.4	nt
CCCN1C(=O)/C(=C/c2ccc(OCc3ccc(C(=O)O)cc3)c(OC)c2)NC1=S	nt	nt	15.0	91.6*	-5.1	3.4
CC1OC(Oc2c(-c3cc(O)c(O)c(O)c3)oc3cc(O)cc(O)c3c2=O)C(O)C(O)C1O (centres undefined)	44.9*	-0.3	-12.1	nt	nt	nt
COc1ccc(-c2cn(-c3ccc(C)c(Cl)c3)c(=S)[nH]2)cc1OC	21.5	-1.0	-17.7	nt	-0.4	-3.3
OCCN(CCO)c1ccc(C(c2ccc(Cl)cc2)c2ccc(N(CCO)CCO)cc2Cl)c(Cl)c1	-5.6	-1.8	1.7	-3.7	4.9	-5.1
CCOc1cc(/C=C2\NC(=S)N(C)C2=O)ccc1OCc1ccc(C(=O)O)cc1	16.6	3.6	-1.5	88.8*	-5.3	-5.0
COc1cc2c(cc1OC)CN(c1ccc([N+](=O)[O-])cc1Cl)CC2	-13.3	-0.5	-28.6	nt	-0.7	-16.1
COc1cc(C(=O)NCC(c2ccccc2)N(C)C)ccc1OCC(=O)N1CCOCC1 (centres undefined)	1.7	2.9	6.5	-11.1	-9.2	2.0
CCOc1cc(/C=N/Nc2nc(=O)[nH]nc2C)ccc1O	13.7	4.3	-4.5	99.0*	2.5	-0.9
CCOC(=O)N1CCN(S(=O)(=O)c2ccc(C(=O)NNc3nc4cc(C)cc(C)c4s3)cc2)CC1	15.0	-3.5	-0.1	1.9	1.7	nt
CC(C)(C)c1ccc(N2C(=O)CSC2c2cccnc2)cc1 (centres undefined)	-0.9	-6.1	-5.2	nt	-0.3	-4.9
O=C(NNc1c2ccccc2nc2ccccc12)c1ccc(O)cc1	19.7	-0.9	6.4	98.8*	2.9	43.7*
COc1ccc(/C=N/Nc2nc(C)c([N+](=O)[O-])c(N(C)c3ccccc3)n2)cc1OC	17.6	-1.1	-4.7	-14.2	-1.7	nt
O=[N+]([O-])c1ccc2c(c1)CNc1ccccc1O2	7.4	5.9	-20.2	99.1*	-3.3	-2.9
COc1ccccc1CNC(=O)Nc1cccs1	16.5	-3.1	5.0	97.4*	6.2	-5.4
CCOCCn1c(N2CCN(c3ccc(OC)cc3)CC2)nc2c1c(=O)n(C)c(=O)n2C	-5.8	1.2	7.2	90.7*	1.4	nt
COc1ccc(S(=O)(=O)N2CCC(C(=O)NCc3ccncc3)CC2)cc1C	-9.8	0.2	3.7	0.5	1.3	-4.4
Cc1nn(-c2ccccc2)c2sc(C(=O)O)cc12	-10.1	6.0	-17.0	32.8	-0.5	-9.5
SMILES	PfM18AAP inh	IDE act	PolyA inh	ALR inh	IDE cell inh	CaV13 ICDI inh
Cc1nn(-c2nnc(C)c(=O)[nH]2)c(C)c1SCC(=O)Nc1ccc(F)cc1	26.2	0.9	7.6	98.9*	5.0	nt
CCC1CCCCN1CCCNC(=O)CS(=O)(=O)Cc1nc(-c2cccc(OC)c2)oc1C (centres undefined)	2.0	7.8	8.1	98.4*	2.4	-6.9
COc1ccc(C(=O)Nc2ccc(S(=O)(=O)Nc3nccc(C)n3)cc2)cc1	0.0	3.0	-13.3	nt	-4.4	-3.9
CCOc1ccc2c(c1)C(NC(C)=O)C(=O)N2CCN1CCOCC1 (centres undefined)	20.1	-1.4	-2.0	-0.2	nt	-4.5
CC1CCc2nc(NC(=O)CSc3nc4ccccc4o3)sc2C1 (centres undefined)	11.6	0.5	-4.7	98.8*	2.5	-3.3
COC(CN(C(=O)CCl)C(C(=O)NC1CCCCC1)c1ccccc1C)OC (centres undefined)	-0.6	-0.4	10.0	77.1*	0.3	-15.8
CC1CN(c2nc3ccccc3nc2SCC(=O)Nc2ccc(F)cc2)CC(C)O1 (centres undefined)	1.5	2.2	2.8	14.6	2.3	-3.1
CCOc1ccc(-c2csc(NC(=O)CSCC(=O)O)n2)c2ccccc12	1.4	-2.3	-5.1	44.0	1.0	-6.2
CCN(CC)C(=S)Oc1ccc(Cl)cc1Cl	4.3	0.5	6.0	-5.0	-2.6	7.3
Cc1nc(NC(=O)CSc2nncs2)c(Cl)cc1Cl	1.4	5.7	14.8	-18.4	-3.5	-2.3
Cc1ccc(-c2nc(C)sc2CC(=O)Nc2nnc(C)s2)cc1	1.1	0.5	6.0	97.5*	4.9	-9.1
Cc1ccccc1OCC(=O)NNC(=S)NC(=O)c1ccco1	9.8	1.4	-23.8	97.8*	3.5	-3.0
CCCCCN1C2=NCCN2c2ccccc21	-1.1	1.5	19.6	96.3*	-1.4	-4.0
Cc1ccc(S(=O)(=O)Oc2ccc(C(c3c(C)[nH][nH]c3=O)c3c(C)[nH][nH]c3=O)cc2)cc1	5.2	2.4	15.6	14.3	-0.1	-9.4
CCOC(=O)c1[nH]c2ccccc2c1N=CN(CC)CC	-7.3	-1.0	-3.3	98.5*	5.1	-4.3
O=C(NNC(=O)c1ccc(F)cc1)C(=O)N1CCCCC1	-2.1	3.9	3.2	-0.6	5.7	-5.1
CSc1ccc(/C=C(\C(=O)O)c2ccc(S(=O)(=O)N3CCCCC3)s2)cc1	1.7	3.7	13.1	90.1*	-2.5	-7.9
COc1cc(O)cc2occ(-c3ccc(O)cc3)c(=O)c12	5.4	5.9	-4.4	98.0*	1.8	nt
Nc1ccc(Nc2ccc([N+](=O)[O-])cc2[N+](=O)[O-])cc1	2.2	4.7	-2.3	98.4*	-4.5	25.9
Cc1nn(C)c(Nc2ccc(Br)cc2)c1Br	5.9	-0.9	-21.8	92.6*	-2.0	-7.1
Cc1ccc(S(=O)(=O)N2CCc3ccccc3C2CC(=O)O)cc1 (centres undefined)	4.7	-4.9	3.6	nt	5.4	-16.1
COc1ccc2c(CC(=O)OCc3nc4ccsc4c(=O)[nH]3)coc2c1	nt	4.7	nt	nt	4.4	-4.2
